PubChem BioAssay (EPA / NIEHS)
The source made the active and inactive calls. How the source made its calls: active means hit-call score of the fitted dose curve at least 0.9, where 1 is the maximum; inactive means score below 0.9.

read-out: TIMP1, TIMP1 (gene 7076); test: LTEA_HepaRG_TIMP1: Life Technologies and Expression Analysis (LTEA) Assay for TIMP1 using HepaRG (AID 2283534); conditions: mRNA level, 48 h; actives raise or lower the signal;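 further: TaqMan qRT-PCR signal normalized to ACTB GAPDH and POLR2A housekeeping genes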
Procedure: LTEA_HepaRG is a cell based, multiplexed-readout assay that uses HepaRG, a human liver cell line, with measurements taken at 48 hours after chemical dosing on a 96-well plate.LTEA_HepaRG_TIMP1 is one of 102 assay component(s) measured in the LTEA HepaRG cell culture assay. It is a marker of Cell proliferation, survival, death.Data from the assay component LTEA_HepaRG_TIMP1 was analyzed into 1 endpoint. This assay endpoint, LTEA_HepaRG_TIMP1, was analyzed with bidirectional fitting relative to DMSO as the negative control and baseline of activity. Using a type of inducible reporter, measures of mRNA induction for gain or loss-of-signal activity can be used to understand regulation of transcription factor activity. To generalize the intended target to other relatable targets, this assay endpoint is annotated to the protease inhibitor intended target family, where the subfamily is metalloproteinase inhibitor.
A total of 1060 chemcials from the ToxCast library were tested in eight-point concentration-response experiments. Cell culture and cytotoxicity assays were conducted at Thermo Fisher Scientific's Custom Services facility (Madison, WI). A single lot of human HepaRG cells (Thermo Fisher Scientific, Frederick, MD) was used for the cell culture experiments. 96-well format collagen type I coated plates of human HepaRG cells were prepared using established methods. Briefly, cryopreserved HepaRG cells were thawed, plated at a density of approximately 100,000 cells/well in HepaRG Thaw, Plate, and General Purpose media (HPRG770, Thermo Fisher Scientific), and incubated for 48 hours. 0.5% DMSO was selected as vehicle control to balance the requisite need of DMSO in HepaRG cultures to maintain differentiation (for example, baseline metabolism, proportions of hepatocytes vs. cholangiocytes), while enabling further hepatic receptor pathway activation (for example, PXR and CAR) in response to chemical exposure. 48 hours after plating, the culture medium was replaced with HepaRG Serum-Free Incudtion Media. Cells were exposed to each test chemical in duplicate and maintained in CO2 incubators for another 48 hours. Chemical plates were thawed to room temperature and 200x concentrations of treatment groups were prepared. 8-point conentration-reponse curves were made with the highest exposure at 100 uM, followed by half-log dilutions, all in 0.5% DMSO. Each test plate contained variouse controls, induction positive controls (1mM phenobarbital), cytotoxicity positive controls ([…] aflatoxin B1), vehicle controls (0.5% DMSO), and total lysis controls (0.5% DMSO). Cell morphology images were taken using an Essen IncuCyte FLR automated microscope, with six 96-well plates imaged in about 24 minutes. Images were captured and exported and JPEG files. Spent culture media was transfered to black-well plates for the LDH assay, and remaining media was sorted at -80 C for later use. Cells were treated with RLT buffer and frozen until shipped for gene expression analysis. Total RNA was isolated from the cell suspension in 75 uL of Buffer RLT (Qiagen, Germantown, MD 20874) by Quintiles/Expression Analysis (Durham, NC) using a custom isolation procedure. Total RNA from each plate well was transferred to a preamplification plate. Fluidigm's 96.96 Dynamic ArrayTM (Fluidigm, Amsterdam, the Netherlands) technology was used for gene expression analyses by quantitative reverse transcription polymerase chain reaction (qRT-PCR, performed by Quintiles/Expression Analysis, Durham, NC)89. Standard TaqManTM Assays (Applied Biosystems/ThermoFisher Scientific, Foster City, CA) were used to assess the expression of 93 genes selected based on their selectivity and sensitivity to important hepatic receptors known to be modulated by environmental chemicals; importance in human hepatocyte functionality; and hepatotoxicity. […]

outcome, inactive:
O=c1[nH]c2ccc(S(=O)CCN3CCC(Cc4ccc(F)cc4)CC3)cc2o1 (stereo not given)
CCCCCCCCO
Oc1ccc2c(c1)-c1ccccc1C2
Cc1ccc(N)cc1O
CC(C)=CCC/C(C)=C\CO
O=C1OC(=O)C2C3C=CC(C3)C12 (stereo not given)
O=C1CCC(N2C(=O)c3ccccc3C2=O)C(=O)N1 (stereo not given)
C=CC(=C)CCC=C(C)C
O=C(O)CCN(C1(C(=O)NO)CCCC1)S(=O)(=O)c1ccc(Oc2ccc(F)cc2)cc1
CCn1nc(Cc2ccccc2)cc1C1CCN(C[C@H]2C[C@H](N(C)[C@@H](C(=O)O)C(C)C)C[C@@H]2c2cccc(F)c2)CC1
CNCc1ccc(NC(=O)c2c[nH]c3c2C(=O)CCC3)cc1
CC(O)CN(CCN(CC(C)O)CC(C)O)CC(C)O (stereo not given)
CCOC(=O)CC(CC(=O)OCC)(OC(C)=O)C(=O)OCC
NC(=O)NO
On1ccccc1=S
CCN(C(=O)c1cc(C)cc(OC[C@H](C)Nc2ccncc2)c1)C(C)C
O=P(OC(CCl)CCl)(OC(CCl)CCl)OC(CCl)CCl
COCCOCCOCCOC
CC[C@H](C)C(=O)O[C@H]1C[C@@H](C)C=C2C=C[C@H](C)[C@H](CC[C@@H]3C[C@@H](O)CC(=O)O3)[C@H]21
CC(C)CC(C)(O)C#CC(C)(O)CC(C)C (stereo not given)
CCOc1cccc(-n2cc(C(=O)N3CCN(c4cc(C(=O)O)c5ccccc5c4)CC3)nc2-c2ccc(C)cc2)c1
Nc1nc2ncc(CNc3ccc(C(=O)N[C@@H](CCC(=O)O)C(=O)O)cc3)nc2c(=O)[nH]1
O=C(O)CC(O)C(=O)O (stereo not given)
Cn1c(=O)c2c(ncn2C)n(C)c1=O
O=C(NS(=O)(=O)/C=C/c1ccccc1)c1ccc(F)cc1Cl
CCCCCCCCCCCCc1ccccc1
CCOC(=O)c1ccc(C2CCC(NC[C@H](O)COc3ccc(O)c(NS(C)(=O)=O)c3)CC2)cc1 (stereo not given in full)
CCCC(=O)OCC
CC(=O)c1ccc2c(c1)[C@H](NC(=O)c1ccc(F)cc1)[C@@H](O)C(C)(C)O2
COC(=O)c1c(Cl)c(Cl)c(C(=O)OC)c(Cl)c1Cl
Cn1c(=O)cc(Oc2ccc(F)cc2F)c2cnc(NCC(C)(C)O)nc21
Cc1ccc(O)cc1
Cc1[nH]cnc1C[C@H]1CCc2c(C)c3ccccc3n2C1=O
CCOCCO
CCCCC(CC)COC(=O)c1ccc(C(=O)OCC(CC)CCCC)cc1 (stereo not given)
O=c1n(CC2CO2)c(=O)n(CC2CO2)c(=O)n1CC1CO1 (stereo not given)
COC(=O)CC(=O)OC
COc1cccc(-c2ccc(/C=C\CN3CCCCCC3)cc2Cl)c1
CC[C@H]1CC[C@H](NCc2cc3c(cc2OC)[C@H]2C[C@H]2C(=O)N3C)[C@H](c2ccccc2)N1
CC(C)(O)c1coc(S(=O)(=O)NC(=O)Nc2c3c(cc4c2CCC4)CCC3)c1
